# Source: ChEMBL document CHEMBL3433997, “St. Jude Leishmania screening dataset” (2016)
# Where “and” joins values, the source holds several entries; their conditions need not be identical. Equal values may be shown once.
# Key:
# Assay type in all cases: functional
# [1] = target: Solute carrier family 2, facilitated glucose transporter member 1 (Homo sapiens) (UniProt P11166); assay: ST_JUDE_LEISH: Cytotoxicity at 2uM final concentration against transgenic Leishmania Mexicana promastigotes LmGLUT1 that are glucose transport deficient and complemented with the human glucose transporter GLUT1. Activity is measured by DNA content using SYBR green in vitro
# Solute carrier family 2, facilitated glucose transporter member 1 (Homo sapiens), sequence (P11166 whole entry): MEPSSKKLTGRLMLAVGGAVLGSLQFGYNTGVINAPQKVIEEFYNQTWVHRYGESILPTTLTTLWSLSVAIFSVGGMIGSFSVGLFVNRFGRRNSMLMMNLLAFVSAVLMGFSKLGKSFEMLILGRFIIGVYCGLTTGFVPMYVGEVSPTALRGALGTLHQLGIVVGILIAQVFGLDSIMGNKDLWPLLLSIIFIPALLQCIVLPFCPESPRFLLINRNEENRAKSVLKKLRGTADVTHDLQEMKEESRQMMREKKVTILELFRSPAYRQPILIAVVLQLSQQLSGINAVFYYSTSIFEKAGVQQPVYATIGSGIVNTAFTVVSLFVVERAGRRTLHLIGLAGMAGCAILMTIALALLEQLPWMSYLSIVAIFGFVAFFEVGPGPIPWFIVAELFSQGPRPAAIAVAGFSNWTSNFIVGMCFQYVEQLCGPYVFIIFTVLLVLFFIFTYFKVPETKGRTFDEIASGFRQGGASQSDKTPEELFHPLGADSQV
# [2] = target: Hexose transporter 1 (Plasmodium falciparum) (UniProt O97467); assay: ST_JUDE_LEISH: Cytotoxicity at 2uM final concentration against transgenic Leishmania Mexicana promastigotes LmPfHT that are glucose transport deficient and complemented with the Plasmodium falciparum hexose transporter. Activity is measured by DNA content using SYBR green in vitro
# [3] = target: Glucose transporter (Leishmania mexicana) (UniProt O61059); assay: ST_JUDE_LEISH: Cytotoxicity at 2uM final concentration against transgenic Leishmania Mexicana promastigotes LmGT2 that are glucose transport deficient and complemented with the L. Mexicana glucose transporter 2. Activity is measured by DNA content using SYBR green in vitro
SMILES,inhibition [1],inhibition [2],inhibition [3]
COCCNCc1ccc(-c2ccccc2CNC2CCN(Cc3ccccc3)CC2)cc1,1.97%,2.36%,-0.28%
COc1cc2nc(N(C)C)nc(Nc3ccc(OCc4ccccc4)cc3)c2cc1OC,0.24%,1.34%,-0.07%
Cc1cccc2nc(-c3ccc(-c4ccc(CNCCCN5CCCC5=O)cc4)cc3)[nH]c12,7.88%,5.8%,4.42%
COc1ccc2nc3cc(Cl)ccc3c(NCCc3ccccc3)c2c1,1.15%,1.24%,-0.37%
COc1ccc(-c2c(C(F)(F)F)nn(C)c2NC(=O)Nc2ccc(F)cc2F)cc1,-1.15%,-0.84%,1.24%
Cc1ccc2nc3ccccc3c(NCCN3CCN(C)CC3)c2c1,39.1%,50.6%,21.1%
O=C(/C=C/c1ccc(Cl)c(Cl)c1)NC1CCC(CN2CCC(Cc3cc4ccccc4[nH]3)CC2)CC1 (centres undefined),4.78%,1.97%,3.2%
O=C(Nc1ccc(-c2ccccc2)cc1)Nc1cccc(Cn2cnc(N3CCCNCC3)cc2=O)c1,5.12%,4.17%,4.86%
CN(C)CCNC(=O)c1csc(Nc2ccc(Cl)c(Cl)c2)n1,0.89%,1.38%,2.28%
O=C(Cn1c(CCc2cccc(F)c2F)nc(=O)c2cccnc21)N(Cc1ccc(-c2ccc(C(F)(F)F)cc2)cc1)C1CCN(C2CCSCC2)CC1,3.24%,4.36%,0.42%
CN/C(=C\[N+](=O)[O-])NCCSCc1cc(C)c(CN(C)C)s1,5.43%,5.21%,5.98%
Cc1ccccc1C1CCN(C2CCC(NC(=O)/C=C/c3c(F)ccc(F)c3F)CC2)CC1 (centres undefined),2.52%,2.75%,2.13%
Cc1ccc(NC(=O)c2ccc(C(=O)NC3CCN(CC4CCCCC4)CC3)cc2)cc1,2.26%,3.07%,1.65%
COc1c(C2CCN(CCCCNC(=O)c3ccc(-c4ccc(Cl)cc4)cc3)CC2)ccc2c1C(C)(C)CCC2(C)C,-1.1%,-1.15%,-2.13%
Cn1cc(CCNc2ccnc(NCCc3coc4ccccc34)n2)c2ccccc21,8.67%,6.89%,2.14%
O=C(Cn1c(CCc2cccc(F)c2F)cc(=O)c2ccccc21)N(Cc1ccc(-c2ccc(C(F)(F)F)cc2)cc1)C1CCN(CCN2CCOCC2)CC1,1.92%,1.75%,1.28%
COc1ccc2nc(-c3ccc(C(=O)NCCCN4CCN(c5cc(Cl)ccc5OC)CC4)cc3OC)[nH]c2c1,2.79%,1.93%,3.01%
COc1ccc(C2CC(=O)C3=C(C2)NC(C)=C(C(=O)OC2CCCC2)C3c2cccc(O)c2)cc1 (centres undefined),0.09%,0.95%,-0.53%
Cc1nc(C)c(-c2ccc(Oc3ccc(Cl)cc3)c(Cl)c2)c(O)c1Br,2.21%,3.03%,1.91%
CCc1c[nH]c2c(N3CCCC3=O)cc(C(=O)N[C@@H](Cc3ccccc3)[C@H](O)CNC(C)(C)CCCC(C)C)cc12,12.2%,9.72%,8.72%
CC(C)c1ccc(NC(=O)NC2CCN(CCCCCNC(=O)/C=C/c3ccc(Cl)c(Cl)c3)CC2)cc1,-0.71%,-0.91%,-0.17%
CCCN1CCc2c(sc3nc(SCC(=O)Nc4ccc(C)cc4)n(-c4ccc(C)cc4)c(=O)c23)C1,6.06%,3.25%,3.72%
CC(C)(CNC(=O)C1CCN(CCOCc2ccccc2)CC1)c1nc(-c2ccc(Cl)c(O)c2)c(-c2ccncc2)[nH]1,1.22%,0.65%,2.74%
COc1cc2nc(N3CCC(CNC(=O)c4ccc(NC(=O)c5ccc(Cl)cc5)cc4)CC3)nc(N)c2cc1OC,0.04%,0.98%,0.86%

SMILES,inhibition [1],inhibition [2],inhibition [3]
O=C(NC1CCCCN(Cc2ccccc2O)C1)c1ccc(-c2ccccc2)cc1 (centres undefined),2.73%,2.62%,2.4%
OCC1CCN(Cc2ccc(-c3ccc(-c4nc5cc(C(F)(F)F)ccc5[nH]4)s3)cc2)CC1,1.82%,0.23%,1.7%
CC(C)c1ccc(NC(=O)c2cccc(CN3CCCN(Cc4cccc(C#N)c4)CC3)c2)cc1,6.55%,6.93%,3.39%
CCCCCCCOc1ccc(NC(=O)Nc2ccc(Cn3ncc(N4CCCNCC4)c(Cl)c3=O)cc2)cc1,-2.91%,-0.57%,-1.59%
CCCCOc1ccc(CNCCCCCCNCc2ccc(OCCCC)c3ccccc23)c2ccccc12,104%,102%,103%
CC(C)(C)c1ccc(CNC(=O)c2ccc(CNC3CCC(N)CC3)s2)cc1 (centres undefined),-0.19%,0.91%,0.31%
C[C@H](CNc1ccnc(Nc2ccc3[nH]c(=O)[nH]c3c2)n1)c1ccccc1,-1.01% and -1.44%,-0.33% and -0.77%,-0.13% and 0.71%
COc1cc(C(F)(F)F)nc2c(CNCCCNc3cc(=O)c4ccccc4[nH]3)scc12,0.84%,0.13%,0.55%
COc1ccccc1CCNc1nc(C)cc(N[C@@H](Cc2ccccc2)C(=O)NCc2cccc(F)c2)n1,5.91%,1.53%,5.51%
Cc1ccc2[nH]c(C)cc(=NN=Cc3ccccc3Cl)c2c1,2.11%,3.39%,0.08%
Cc1ccc2[nH]c(C)cc(=NN=Cc3ccccc3F)c2c1,13.5%,12.6%,8.78%
Cc1cc(NCCC(=O)Nc2ccccc2)nc(NCCOc2ccccc2)n1,-0.01%,-0.67%,-1.58%
NC(=O)c1ccsc1NC(=O)CNC(c1ccccc1)c1ccccc1,2.02%,3.09%,1.15%
O=C(NCCCCN1CCC(c2ccc([N+](=O)[O-])cc2)CC1)c1ccc(NC(=O)c2ccc(Cl)cc2)cc1,4.18%,1.35%,4.06%
CCCNC(=O)c1cncc(-c2ccc(CNCCCc3ccccc3)cc2)c1,1.92%,1.6%,0.59%
COc1ccc(C=Cc2cc(=N)c3ccccc3[nH]2)cc1Br,1.57%,2.29%,1.29%
Cc1nc2nc(N)nc(N)c2c(C)c1Cc1ccccc1Cl,9.22%,12.6%,7.89%
Cc1cc(NC(=O)Nc2ccc(Oc3ccccc3)cc2)c2ccccc2n1,0.26%,1.44%,-0.34%
Cc1[nH]c(C)c(-c2ccc(OCc3ccccc3)cc2)c(=O)c1Br,5.62%,1.22%,-2.04%
CN(C)c1ccc(-c2csc(C(=O)NC3CCCCN(CCC(C)(C)C)C3)c2)cc1 (centres undefined),2.51%,2.15%,0.68%
Cc1noc(C)c1-c1cccc(CNCc2ccc(-c3ccc(-c4nc5cc(F)ccc5[nH]4)cc3)cc2)c1,8.14%,6.89%,3.46%
O=C(N[C@@H](Cc1ccccc1)C(=O)NCCN1CCCCC1)c1ccc(O)c(-c2ccc(Cl)c(Cl)c2)c1,1.95%,3.59%,0.78%
CCCN(C(=O)c1ccccc1C)c1nnc(-c2ccccc2C)s1,-1.25%,0.17%,-3.1%
COc1ccccc1N(C)CCNc1cc(C)nc(Nc2ccc(C)cc2)n1,8.84%,7.28%,1.83%
